Our source for the outcome and AC50 values is PubChem BioAssay (EPA / NIEHS).

The nature of assay [1]: ACEA_ER_80hr: ACEA Biosciences xCELLigence Real-Time Cell Analysis on Estrogen Receptor Agonism for Proliferation (AID 2282667; active = hit-call score of the fitted dose curve at least 0.9, where 1 is the maximum). The settings on record: T47D proliferation, impedance (xCELLigence), 80 h. In short, it runs like this:
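T47D human breast cells were seeded on electrode plates, monitored overnight, then exposed continuously to compounds in eight-point 1:4 dilutions from 100 uM (max 0.5% DMSO). Impedance-based growth was read at 80 h, fitted upward relative to DMSO.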

Assay [2] is described as follows: APR_HepG2_CellCycleArrest_24hr: Apredica 24-hour HepG2 Assay for Cell Cycle Arrest (AID 2282905).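 Also: cell cycle arrest scored as ratio of 2N to 4N nuclear DNA content.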 The settings on record: imaging, actives raise or lower the signal. The method in brief: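 After 24 h exposure at 0.39–200 uM in 0.5% DMSO, fixed cells received Hoechst 33342 staining. Imaging quantified per-nucleus DNA content; gain or loss fitted against DMSO controls.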

A short description of assay [3]: APR_HepG2_NuclearSize_24hr: Apredica 24-hour HepG2 Assay for Nuclear Size (AID 2282907). The settings on record: high-content imaging, actives raise or lower the signal. In short, it runs like this: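 Nuclear size from Hoechst 33342-stained, formaldehyde-fixed HepG2 nuclei imaged by high-content microscopy, after 24 h dosing at ten concentrations from 0.39 to 200 uM in 0.5% DMSO; gain or loss relative to DMSO baseline.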

Assay [4] in a line: APR_HepG2_MicrotubuleCSK_24hr: Apredica 24-hour HepG2 Assay for Microtubule CSK Stabilty (AID 2282909). The settings on record: HepG2 microtubule cytoskeleton imaging, actives raise or lower the signal. In short, it runs like this: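 Fixed HepG2 cells were stained for alpha-tubulin and imaged after 24 hr exposure to ten concentrations spanning 0.39–200 uM in 0.5% DMSO. Signal change was fitted in both directions relative to DMSO; taxol was the positive control.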

The nature of assay [5]: APR_HepG2_MitoticArrest_24hr: Apredica 24-hour HepG2 Assay for Mitotic Arrest (AID 2282910). The settings on record: high-content imaging, actives raise or lower the signal. In short, it runs like this:
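High-content imaging of fixed HepG2 cells labeled with Hoechst 33342 and anti-phospho-histone H3, after 24 h treatment. Ten concentrations 0.39 to 200 uM in duplicate, final DMSO 0.5%; changes fitted both directions relative to DMSO.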

Assay [6] can be described thus: APR_HepG2_MitoMembPot_24hr: Apredica 24-hour HepG2 Assay for Mitochondrial Membrane Potential (AID 2282911). The settings on record: imaging, actives raise or lower the signal. In short, it runs like this:
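HepG2 human liver cells were exposed 24 hr to compounds at 0.39–200 uM (final DMSO 0.5% v/v) in duplicate. MitoTracker Red CMXRos (250 nM, 30 min) was loaded before formaldehyde fixation; fluorescence was imaged by ArrayScan HCS and fitted bidirectionally versus DMSO.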

Assay [7] can be described thus: APR_HepG2_MitoMass_24hr: Apredica 24-hour HepG2 Assay for Mitochondrial Mass (AID 2282912). The settings on record: high-content imaging, actives raise or lower the signal. The method in brief:
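Endpoint is MitoTracker Red CMXRos (250 nM, 30 min, pre-fixation) intensity from 20x high-content imaging, nuclei located by Hoechst. Human HepG2 cells received ten concentrations from 0.39 to 200 uM in 0.5% DMSO for 24 hr, duplicate wells. Bidirectional fit relative to DMSO.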

Assay [8] can be described thus: APR_HepG2_p53Act_24hr: Apredica 24-hour HepG2 Assay for p53 Activation (AID 2282913).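 Also: p53 protein immunofluorescence averaged per cell in HepG2 with Hoechst nuclei.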 Particulars: high-content imaging, actives raise or lower the signal. The method in brief: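 HepG2 cells exposed 24 hr to compounds at 0.39–200 uM (10 concentrations, duplicate), final DMSO 0.5% v/v. After formaldehyde fixation and Triton permeabilization, p53 was immunolabeled (sheep anti-p53, Cy5 secondary) with Hoechst 33342 nuclear counterstain, then imaged by high-content fluorescence microscopy.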

Assay [9] is described as follows: APR_HepG2_CellCycleArrest_72hr: Apredica 72-hour HepG2 Assay for Cell Cycle Arrest (AID 2282914). Particulars: high-content imaging, actives raise or lower the signal. The method in brief:
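HepG2 cells were exposed to compounds at 0.39–200 uM (0.5% v/v DMSO final, duplicates) for 72 hr, fixed in 3.7% formaldehyde, permeabilized and stained with Hoechst 33342. Nuclear DNA content was quantified by high-content imaging; gain or loss of signal was fitted bidirectionally against DMSO.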

Assay [10] can be described thus: APR_HepG2_CellLoss_72hr: Apredica 72-hour HepG2 Assay for Cell Loss (AID 2282915). The settings on record: high-content imaging. In short, it runs like this: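 Cell number comes from Hoechst 33342-labelled nuclei, imaged at 20x after 3.7% formaldehyde fixation. Dosing was 0.39–200 uM, ten concentrations in duplicate, 0.5% DMSO final, for 72 h. Bidirectional fit relative to DMSO baseline.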

Assay [11] is described as follows: APR_HepG2_CellLoss_24hr: Apredica 24-hour HepG2 Assay for Cell Loss (AID 2282908).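 As to AC50: fit in both directions so a hit may be cell loss or gain.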 Particulars: high-content imaging. The method in brief:
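Nuclei stained with Hoechst 33342 after formaldehyde fixation (3.7%) were imaged at 20x to count cells. Exposure lasted 24 hr, at ten concentrations from 0.39 to 200 uM in duplicate, with 0.5% v/v DMSO. Fit bidirectional, relative to DMSO.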

Results filed as inconclusive are left out. The source made the active and inactive calls. The calls were made as follows, unless noted: active = hit-call score of the fitted dose curve at least 0.9, where 1 is the maximum; inactive = score below 0.9.

Regarding `CCOCCOC(C)=O`, the compound was called inactive in assay [1], in assay [2], in [3], in assay [4], in assay [5] and in assay [6]. Further, the call in [7], in assay [8], in [9] and in [10] was inactive.
As to `C1CC2OC2CC1C1CO1` (stereo not given), the compound was called inactive in assay [1], in assay [2], in assay [3], in [4], in assay [5] and in [6]. The outcome in assay [7], in [8], in assay [9] and in assay [10] was inactive.
With `c1cc2ccc3cccc4ccc(c1)c2c34`, the call in assay [2], in assay [3], in assay [11], in assay [4], in assay [5] and in assay [7] was inactive. Also, the outcome in [8], in [9] and in assay [10] was inactive. Moreover, in assay [6], the AC50 is 92.1 µM (active).
For `CN(C)CCO`, the compound was called inactive in [2], in assay [3], in [4], in assay [5], in assay [6] and in assay [7]. Further, the compound was classed as inactive in [8], in assay [9] and in assay [10].
Regarding `Clc1ccc(C(Cl)(Cl)Cl)cc1`, the compound was classed as inactive in [2], in assay [3], in [4], in [5], in assay [6] and in assay [7]. For the same compound, the compound was classed as inactive in assay [8], in assay [9] and in [10].
For the compound `CO/C=C(/C(=O)OC)c1ccccc1COc1cccc(C(F)(F)F)n1`, the result in assay [2], in assay [3], in [4], in assay [7], in assay [8] and in assay [9] was inactive. In addition, the AC50 in [11] was 9.73 µM (active); in assay [5], 16.8 µM (active); in assay [6], 16.4 µM (active); in [10], 3.39 µM (active).
In the case of `Cc1cc(O)ccc1Cl`, the compound was called inactive in [2], in assay [3], in assay [4], in [5], in assay [6] and in assay [7]. Besides, the outcome in assay [8], in assay [9] and in [10] was inactive.
As to `N#Cc1ccc(N(CC(N)=O)CC(F)(F)F)cc1C(F)(F)F`, the result in assay [2], in [3], in assay [4], in assay [5], in [6] and in assay [7] was inactive. Also, the outcome in [8], in assay [9] and in assay [10] was inactive.
`O=S(=O)(O)C(F)(F)C(F)(F)C(F)(F)C(F)(F)C(F)(F)C(F)(F)F`: the compound was called inactive in [2], in assay [3], in [4], in assay [5], in assay [6] and in assay [7]. Also, the result in [8], in [9] and in assay [10] was inactive.
On to `CC(C)C(=O)OCC(C)(C)C(OC(=O)C(C)C)C(C)C` (stereo not given), for which the result in assay [2], in assay [3], in [4], in assay [5], in assay [6] and in [7] was inactive. In addition, the outcome in [8], in assay [9] and in assay [10] was inactive.
Regarding `CC(C)(O)C(=O)Nc1ccc([N+](=O)[O-])c(C(F)(F)F)c1`, the result in [2], in assay [3], in assay [4], in [5], in assay [6] and in assay [7] was inactive. The call in assay [8], in [9] and in [10] was inactive.
Turning to `Oc1c(Cl)c(Cl)c(Cl)c(Cl)c1Cl`, the AC50 in assay [2] is 86.7 µM (active); in assay [9], 60.8 µM (active); in [10] it was 55.9 µM (active). In addition, the compound was classed as inactive in assay [3], in [11], in [4], in assay [5], in assay [6] and in [7]. Also, the compound was called inactive in assay [8].
`ClC1=C(Cl)[C@]2(Cl)[C@@H]3[C@H]4C[C@H]([C@@H]5O[C@H]45)[C@@H]3[C@@]1(Cl)C2(Cl)Cl`: the compound was classed as inactive in assay [2], in [3], in [11], in assay [4], in assay [5] and in [7]. For the same compound, the compound was called inactive in [8], in assay [9] and in assay [10]. Besides, the AC50 in assay [6] was 59.3 µM (active).
As for `Nc1ccc(-c2ccc(N)cc2)cc1`, the AC50 in assay [2] and in assay [8] was 100 µM (active) throughout. Moreover, the result in assay [3], in assay [4], in assay [5], in assay [6], in assay [7] and in [9] was inactive. For the same compound, the call in assay [10] was inactive.
As for `O=C(O)C(F)(F)C(F)(F)C(F)(F)C(F)(F)C(F)(F)C(F)(F)C(F)(F)C(F)(F)C(F)(F)F`, the call in [2], in assay [4] and in assay [6] was inactive. Moreover, the AC50 in assay [3] was 130 µM (active); in assay [5], 106 µM (active); in assay [7] it was 109 µM (active); in [8], 97.4 µM (active); in assay [9], 66.8 µM (active); in assay [10] it was 96 µM (active).
Turning to `O=C(O)C(F)(F)C(F)(F)C(F)(F)C(F)(F)C(F)(F)C(F)(F)C(F)(F)C(F)(F)F`, the AC50 is 105 µM (active) in [2]; 139 µM (active) in assay [5]; 107 µM (active) in [7]; 114 µM (active) in assay [8]; 110 µM (active) in assay [10]. In addition, the compound was classed as inactive in [3], in [4], in assay [6] and in assay [9].
With `CCCCCCOC(=O)c1ccccc1C(=O)OCCCCCC`, the compound was classed as inactive in [2], in [3], in assay [4], in assay [5], in assay [7] and in assay [8]. The AC50 in [11] is 97.3 µM (active); in assay [6], 112 µM (active); in [9], 109 µM (active); in [10], 102 µM (active).
